This is a sample that favours compounds with a hit; in the whole collection about 11% have one here.
INS promoter inh: inhibitors of insulin promoter-driven GFP, primary screen, imaging, TRM-6 cells (human fetal islet line), eGFP reporter, cell count; actives 0.9% (n = 130,000); inhibition, % at 2 µM; reporter expression induced with tamoxifen;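 active = inhibition above the mean plus 3 SD, with well images judged a real hit on visual review, cut at about 60% in these data, passing the limit was not always enough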
Lmaj promast: Leishmania major promastigote growth inhibition, primary screen; Leishmania major promastigotes, resazurin fluorescence viability; inhibition, % at 10 µM; actives 9% (n = 200,000); AID 1063, 2008; in the data active = inhibition above about 50%;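 also: promastigotes grown with compound for 44 hours at 28 °C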
WT yeast gro inh: growth inhibition of WT strain, primary screen, mitochondrial fusion inhibitor project, WT and mutant strains, chemical genetic; inhibition, % at 10 µM; actives 2.1% (n = 190,000); mitochondrial fusion phenotypic screen; AID 1362, 2008; in the data active = inhibition above about 58%; tested in S. cerevisiae
Autophagy mod: autophagy modulators in MEF cells, primary screen, imaging, high-content, MEF GFP-LC3; MEF GFP-LC3 puncta imaging; test concentration mostly 10 µM; calls only at 10 µM (by protocol); actives 0.98% (n = 190,000); AID 463193, 2010;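 active = percentage of spot-positive cells more than 3 SD above its plate mean, without a fluorescence outlier flag or 80% toxicity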;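 also: spot-positive cell cutoff set from DMSO-treated cells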
Insulin prom up: insulin promoter activators in MIN6 cells, imaging, high-content screening, mouse beta cells. z-score at 5 µM. AID 1625, 2009. actives 0.3% (n = 190,000). MIN6 insulin promoter-GFP reporter; active compounds read high;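 active = z-score above 3 at 5 µM with at least 500 cells counted in the well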
The depositor's hits bear a star; i = inactive; · = not tested or not shown; + = active, no number.

SMILES	INS promoter inh	Lmaj promast	WT yeast gro inh	Autophagy mod	Insulin prom up
O=[N+]([O-])c1nn(-c2ccc3c(c2)OCCO3)n(O)c1=NCCC1=CCCCC1	·	63*	1	i	-0.72
O=C(NCCc1c[nH]c2ccccc12)c1cnccn1	18	-9	-15	i	-0.81
CCOc1ccc(/C=N/Nc2cc(C)nc(N3CCOCC3)n2)cc1	·	·	·	·	-0.19
O=C(c1ccccc1F)N1CCN(Cc2ccccc2F)CC1	-493	-1	11	i	0.15
COc1ccc(/C=C/c2nc3ccccc3n2Cc2ccccc2OC)cc1	-26	65*	75*	i	-1.2
COc1ccc(-c2nnc(SC(C)C(=O)Nc3nccs3)n2-c2ccccc2)cc1OC (stereo not given)	-34	54*	-13	i	-0.29
COC(=O)C1=C(C)N(c2cc(C)cc(C)c2)/C(=C/c2ccco2)C1=O	-10	48	6	i	0.08
COc1ccc(Cn2nnnc2C(c2cccs2)N2CCSCC2)cc1 (stereo not given)	-43	48	26	i	-0.04
Cc1ccsc1C(=O)C1CCCN(Cc2cccn2-c2ccc(Cl)cn2)C1 (stereo not given)	·	94*	28	i	-1.6
S=c1nc(-c2ccccc2Cl)n(Cc2cccnc2)c2c1CCCC2	-42	-5	-10	i	0.32
O=C(Cn1c(C(=O)NCC2CCCO2)cc2sccc21)c1ccccc1 (stereo not given)	-11	8	-20	i	-0.25
Cc1ccc(-c2nnn(CCC(=O)N3CCCCC3C)n2)cc1 (stereo not given)	71*	5	7	i	0.07
Cc1c(-n2c(SC(C)C(=O)NC(N)=O)nc3ccccc3c2=O)c(=O)n(-c2ccccc2)n1C (stereo not given)	·	-1	-11	i	-0.35
CCCN1CCC(=NNC(=O)c2ccc(Br)o2)CC1	38	-3	-35	i	-0.47
CCc1cccc(N(C(=O)c2csnn2)C(C(=O)NC(C)(C)C)c2ccccn2)c1 (stereo not given)	-50	-6	-13	i	·
COc1ccc(C)cc1N(C(=O)c1ccccc1F)c1nc2ccccc2s1	-3	12	0	i	-0.1
Cn1c(=O)c2c(O)c(C=NCc3ccccc3)c(=O)n(C)c2n(C)c1=O	·	·	·	·	0.28
OC(COc1ccc(Br)cc1)CN1CCOCC1 (stereo not given)	43	-2	-8	i	-1.1
COc1cc(OC)c2nc(C)c3c(c2c1)N(c1ccc(O)cc1)CC3	-50	99*	-4	i	·
CC(C(=O)Nc1cccc(S(=O)(=O)N2CCOCC2)c1)N1CCN(C/C=C/c2ccccc2)CC1 (stereo not given)	0	5	-11	i	-0.4
CCn1c(Cc2ccccc2)nnc1SCc1cccc(C(=O)O)c1	41	61*	3	i	-0.34
Cc1cc(C)c(NC(=O)c2ccc(CN3CCc4ccccc4C3)cc2)c(C)c1	32	73*	-17	i	-0.28
O=C(O)COc1ccccc1/C=C1\SC(=S)N(c2cccnc2)C1=O	·	·	·	·	-0.22
COc1ccc(-n2ncc3c(NCc4ccc5c(c4)OCO5)ncnc32)cc1	75*	-7	20	i	1.3
CCOC(=O)c1c(C)sc2c1N(C(=O)CN1CCOCC1)c1cc(Cl)ccc1S2	-162	15	11	i	-1
SMILES	INS promoter inh	Lmaj promast	WT yeast gro inh	Autophagy mod	Insulin prom up
Oc1ccc(N2CCN(C(c3cccnc3)c3nnnn3Cc3ccccc3)CC2)cc1 (stereo not given)	0	65*	13	i	·
COc1cc2c(-c3ccc(O)cc3)nc3c(c(C)nn3-c3ccccc3)c2cc1OC	21	63*	10	i	-1.1
O=C(CSc1nc(-c2ccccc2)c(-c2ccccc2)[nH]1)NCCN1C(=O)CSC1=O	32	-4	-1	i	-0.3
COCCN(C(=S)Nc1cccc(C)c1)C(C)c1cccs1 (stereo not given)	-20	2	59*	i	-0.4
O=C(NCCN1CCOCC1)c1ccc(N2CCCC2)c([N+](=O)[O-])c1	·	-2	3	i	-0.14
Cc1ccccc1NC(=O)CCN1CCN(C/C=C/c2ccccc2)CC1	·	88*	22	i	-2.5
C/C(=N\NC(=O)C1CC1)c1ccc(Cl)c(Cl)c1	-5	14	5	i	0.71
c1ccc2c(c1)oc1c(NCCCN3CCOCC3)ncnc12	·	96*	-9	i	-0.07
Cc1ccccc1OCC(=O)Nc1ccc2c(c1)OCCO2	·	·	·	·	0.27
CCOC(=O)CN1C=C(c2ccc3ccccc3n2)C(C[N+](=O)[O-])c2ccccc21 (stereo not given)	-135	99*	50	i	1.6
Cn1cc(/C=N/NC(=O)c2cccc([N+](=O)[O-])c2)c2ccccc21	·	-6	1	i	-0.18
O=C(N/N=C/c1c(Cl)cccc1Cl)c1n[nH]c2c1CCCC2	·	36	75*	i	·
CCOC(=O)N1CCC(NCCNC(=O)c2cccs2)CC1	-167	88*	-7	i	0.22
O=C(NCC1CCCN(Cc2ccccc2F)C1)c1cccc(C(F)(F)F)c1 (stereo not given)	·	61*	7	i	-0.81
CCOC(=O)/C=C1/N(C)c2ccccc2C1(C)C	·	·	·	·	-0.93
Clc1ccc(-c2nnc(-c3ccccc3)c(-c3ccccc3)n2)cc1	·	·	·	·	0.23
Cc1ccc2cc3cc(C(=O)NCCCN4CCc5ccccc5C4)oc3nc2c1	-75	97*	15	i	0.48
COc1ccccc1C(=O)NC(=Nc1nc2ccccc2o1)NC(=O)c1ccccc1OC	-42	100*	33	i	-6.4
N#Cc1cc2ccccc2nc1SCC(=O)Nc1ccc(S(=O)(=O)N2CCCC2)cc1	-21	96*	-47	i	-0.34
Oc1ccccc1CN1CCCN(Cc2ccccc2O)C1	-40	31	7	+	-0.27
O=C(NC1CCCC1)c1ccc(CSCc2ccccc2F)o1	-16	89*	2	i	·
CN1c2ccccc2N(C)C1(C)c1ccccc1	0	28	17	i	0.31
CC(C)CN1C2CCCC1CC(NC(=S)NCc1ccco1)C2 (stereo not given)	·	34	5	i	0.47
CN(C1=NS(=O)(=O)c2ccccc21)c1ccc(OC(=O)c2ccncc2)cc1	20	3	-8	i	-0.38
C=CCc1ccccc1OCCNCCCOC	-31	83*	-6	i	-0.46
Cc1cccc(Oc2cc(NC(=O)Cn3cnc([N+](=O)[O-])n3)cc([N+](=O)[O-])c2)c1	-39	100*	-23	i	-0.92
O=C(C1CC1)N1CCC(C(O)(c2ccccc2)c2ccccc2)CC1	-51	95*	-10	i	0.91
COc1ccc(CC(=O)OCC(=O)Nc2ccc(N3CCOCC3)cc2)cc1	·	·	·	·	-0.08

Screens: PubChem BioAssay, several laboratories
